According to ChEMBL document CHEMBL1157539, “Thousands of chemical starting points for antimalarial lead identification” (Nature, 2010):

These compounds were tested on HepG2 (assay: GSK_TCMDC: Percent inhibition of human HepG2 cell line. Test compounds present at 10uM.).
Assay type: functional

Row | SMILES | Inhibition [%]
1 | Fc1cc(Cl)ccc1Nc1ccnc2cc(-c3ccc(CNCCN4CCOCC4)o3)ccc12 | 13
2 | COc1ccc2nccc([C@@H](O)CN3CCC(NCc4nc5c(cc4Cl)OCC(=O)N5)C(F)C3)c2c1.Cl (stereo not given in full) | 4
3 | O=C(Nc1cc(C(F)(F)F)ccc1N1CCOCC1)C(Cl)(Cl)Cl | 0
4 | CCc1ccc2c(c1O)CCN(C)C2Cc1ccccc1Cl.Cl (stereo not given) | 13
5 | O=C(O)C(F)(F)F.O=S(=O)(NCCN1CCCC1)c1ccc(-c2ccc(CNCc3ccc(F)cc3)cc2)s1 | 42
6 | CC(CC(=O)NCC1(c2ccc(F)cc2Cl)CCOCC1)C(=O)c1ccc(Cl)cc1 (stereo not given) | 6
7 | CCc1c(C)c(C#N)c2nc3ccccc3n2c1NCc1ccco1 | 0
8 | Br.N=c1sc2ccccc2n1CC(O)c1ccc(Cl)c(Cl)c1 (stereo not given) | 4
9 | COc1ccc(-c2cnc3ccc(NCc4ccc(S(N)(=O)=O)cc4)nn23)cn1 | 16
10 | CN1CCN(c2ccnc3ccc(NC(=O)Cc4cccc(Cl)c4Cl)cc23)CC1 | 8
11 | Cc1ccccc1C1CCN(C2CCC(NC(=O)/C=C/c3ccc(C#N)cc3)CC2)CC1 (stereo not given) | 39
12 | Nc1nc(N)c2c(ccc3c2ccn3CCCF)n1 | 61
13 | CC(C)(Oc1c(C2CCN(CCCCNC(=O)c3ccc(-c4ccc(Cl)cc4)cc3)CC2)ccc2c1CCCC2)C(N)=O | 100
14 | CCN(CC)CCn1c2ccccc2c2ccc(C(=O)Nc3ccc4sc(C)nc4c3)cc21.Cl | 97
15 | Cc1nnc(NC(=O)c2cn(-c3ccccc3)nc2-c2ccccc2C)o1 | 37
16 | O=C(Nc1ccc(Br)cc1)N1CCC(n2c(-c3ccccc3)nc3cccnc32)CC1 | 36
17 | CC(C)CCN1CCCN(Cc2ccc(C(=O)NCc3ccc(Cl)cc3)cc2)CC1.O=C(O)C(F)(F)F | 16
18 | Cc1nc(N)nc(N)c1-c1ccc(Cl)cc1 | 15
19 | CCCCNc1c(CC)c(C)c(C#N)c2nc3ccccc3n12 | 3
20 | COc1cc(NC(=O)N2CCc3ccc(OCCC4CCCN4C)cc32)cc(C(F)(F)F)c1.O=C(O)C(F)(F)F (stereo not given) | 5

Row | SMILES | Inhibition [%]
21 | CCOCn1c(-c2ccccc2)cc2c3c(N)nc(N)nc3ccc21 | 62
22 | Cl.Nc1ccc(-c2cc(Cl)cc(Cl)c2)cc1-c1cc2ccccc2[nH]1 | 0
23 | O=c1cc(NCCCNCc2cc(C(F)(F)F)ccc2F)[nH]c2ccccc12 | 0
24 | CC1CCC(C[C@@H](C(=O)N[C@H](C(=O)Nc2nccs2)[C@@H](C)O)[C@H](CCC(F)(F)F)N(O)C=O)CC1 (stereo not given in full) | 0
25 | Cc1ccc(C(=O)N2CCN(Cc3nccs3)CC2)cc1 | 0
26 | COc1ccc(CN(C)Cc2cc(C(C)C)c(C)cc2O)cc1F | 1
27 | Cc1c(C(=O)Nc2cc(Sc3ccc(F)cc3)cc([N+](=O)[O-])c2)sc2ncn(Cc3cccc(F)c3)c(=O)c12 | 0
28 | CN(C)CCCn1cncc1-c1ccc2ncnc(Nc3ccc(OCc4ccccc4)cc3)c2c1 | 37
29 | Cc1ccc(C)c(NC(=O)Nc2ccc(Nc3nc(C)cc(N4CCOCC4)n3)cc2)c1 | 88
30 | Cc1n[nH]c2cc(Nc3ccnc(Nc4cccc(CN5CCOCC5)c4)n3)ccc12 | 33
31 | CC(C)CN(C)c1ncnc2c1nc(-c1cncc(C#N)c1)n2CCNCc1ccccc1.O=C(O)C(F)(F)F | 4
32 | Cc1nc(-c2cccc(Nc3nccc(NCC(O)c4ccccc4C)n3)c2)cs1 (stereo not given) | 38
33 | CN1CCN(CCCN(Cc2cccc(-c3ccc(CNC4CCCC4)cc3)c2)C(=O)/C=C/c2ccccc2)CC1.O=C(O)C(F)(F)F | 62
34 | CC(C)c1cccc(OCC2CCN(c3ncc(C(=O)NC4CC4)cc3Cl)CC2)c1 | 9
35 | Cc1cnc(Nc2cccc(CCN3CCOCC3)c2)nc1NC(C)C.Cl | 53
36 | CN1CCC(N(Cc2ccc(-c3cnc(NCc4ccccc4)nc3)cc2)S(=O)(=O)c2ccccc2)CC1.O=C(O)C(F)(F)F | 48
37 | Oc1ccc(-c2cncc(NCc3ccc(F)c(F)c3)c2)cc1 | 0
38 | CCOc1ccc(C(C)NC(=O)Cc2ccccc2F)cc1OCC (stereo not given) | 15
39 | COc1cc(OC)c(NC(=O)C2c3ccccc3C(=O)N(CC(C)C)C2c2cccs2)cc1Cl (stereo not given) | 9
40 | C=CCn1c(SCc2c(C)noc2C)nc2scc(-c3cccs3)c2c1=O | 13
